log2 fold change data for 33 targets are collected here from the supplement of paper PMC10849652.

About 8,800 targets were measured; listed, in parts, are those with a hit and a random draw of the rest. About 0.5% of all pairs of compound and target were hits. Unmarked numbers belong to inactive results.

Chain of UniProt Q9H3M7 (Q9H3M7 whole entry, looked up): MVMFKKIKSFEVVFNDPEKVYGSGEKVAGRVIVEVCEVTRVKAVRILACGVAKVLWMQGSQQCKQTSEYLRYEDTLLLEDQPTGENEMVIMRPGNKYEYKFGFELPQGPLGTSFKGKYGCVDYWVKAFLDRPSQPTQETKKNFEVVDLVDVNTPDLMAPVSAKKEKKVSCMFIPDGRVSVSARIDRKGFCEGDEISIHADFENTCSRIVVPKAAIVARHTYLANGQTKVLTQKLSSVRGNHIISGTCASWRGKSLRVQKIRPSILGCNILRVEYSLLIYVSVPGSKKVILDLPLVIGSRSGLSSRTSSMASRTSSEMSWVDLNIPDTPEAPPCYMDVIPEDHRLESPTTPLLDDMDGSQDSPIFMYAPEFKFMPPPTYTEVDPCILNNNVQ
Chain of UniProt Q9BZL1 (Q9BZL1 whole entry, looked up): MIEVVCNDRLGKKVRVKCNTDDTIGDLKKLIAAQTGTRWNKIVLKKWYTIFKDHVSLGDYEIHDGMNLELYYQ
Chain of UniProt P10646 (P10646 whole entry, looked up): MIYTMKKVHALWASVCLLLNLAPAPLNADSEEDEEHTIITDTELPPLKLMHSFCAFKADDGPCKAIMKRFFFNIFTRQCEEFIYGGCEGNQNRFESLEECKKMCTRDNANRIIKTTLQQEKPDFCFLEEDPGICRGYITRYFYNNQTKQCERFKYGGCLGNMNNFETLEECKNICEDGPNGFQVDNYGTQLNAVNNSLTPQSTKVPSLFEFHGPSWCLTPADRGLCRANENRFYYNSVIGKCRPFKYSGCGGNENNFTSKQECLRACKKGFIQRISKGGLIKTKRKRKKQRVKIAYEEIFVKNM
Chain of UniProt Q96LJ8 (Q96LJ8 whole entry, looked up): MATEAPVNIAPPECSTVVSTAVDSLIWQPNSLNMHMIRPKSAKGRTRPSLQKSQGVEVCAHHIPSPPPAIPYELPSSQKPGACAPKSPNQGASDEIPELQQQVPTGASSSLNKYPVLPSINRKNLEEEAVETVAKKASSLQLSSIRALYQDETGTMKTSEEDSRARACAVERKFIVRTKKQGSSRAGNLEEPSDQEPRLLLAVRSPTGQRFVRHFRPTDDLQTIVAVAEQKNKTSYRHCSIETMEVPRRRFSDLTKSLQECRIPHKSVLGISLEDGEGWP
Chain of UniProt Q9Y5Z9 (Q9Y5Z9 whole entry, looked up): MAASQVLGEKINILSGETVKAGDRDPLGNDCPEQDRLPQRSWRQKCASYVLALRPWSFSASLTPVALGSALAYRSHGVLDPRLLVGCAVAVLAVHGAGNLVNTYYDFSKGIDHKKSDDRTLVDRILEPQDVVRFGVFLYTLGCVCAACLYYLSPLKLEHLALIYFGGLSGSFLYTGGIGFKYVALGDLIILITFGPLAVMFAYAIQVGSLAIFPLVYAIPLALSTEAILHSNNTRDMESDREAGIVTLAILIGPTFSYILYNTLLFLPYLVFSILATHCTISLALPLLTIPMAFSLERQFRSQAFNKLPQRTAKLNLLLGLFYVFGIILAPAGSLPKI
Chain of UniProt P09493 (P09493 whole entry, looked up): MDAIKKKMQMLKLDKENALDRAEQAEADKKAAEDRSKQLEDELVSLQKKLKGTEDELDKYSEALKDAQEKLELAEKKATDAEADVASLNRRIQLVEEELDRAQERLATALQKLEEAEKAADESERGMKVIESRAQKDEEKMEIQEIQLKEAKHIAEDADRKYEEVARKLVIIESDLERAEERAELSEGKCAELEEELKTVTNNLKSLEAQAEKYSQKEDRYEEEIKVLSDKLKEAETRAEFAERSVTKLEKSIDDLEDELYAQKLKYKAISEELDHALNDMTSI
Chain of UniProt P06753 (P06753 whole entry, looked up): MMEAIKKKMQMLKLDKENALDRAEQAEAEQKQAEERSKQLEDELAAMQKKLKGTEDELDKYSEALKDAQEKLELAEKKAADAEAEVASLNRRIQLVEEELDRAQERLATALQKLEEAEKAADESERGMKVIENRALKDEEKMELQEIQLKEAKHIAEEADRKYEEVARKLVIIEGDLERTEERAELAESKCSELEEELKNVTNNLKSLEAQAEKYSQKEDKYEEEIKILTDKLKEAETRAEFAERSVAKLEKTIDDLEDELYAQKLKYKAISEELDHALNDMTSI
Chain of UniProt O95271 (O95271 whole entry, looked up): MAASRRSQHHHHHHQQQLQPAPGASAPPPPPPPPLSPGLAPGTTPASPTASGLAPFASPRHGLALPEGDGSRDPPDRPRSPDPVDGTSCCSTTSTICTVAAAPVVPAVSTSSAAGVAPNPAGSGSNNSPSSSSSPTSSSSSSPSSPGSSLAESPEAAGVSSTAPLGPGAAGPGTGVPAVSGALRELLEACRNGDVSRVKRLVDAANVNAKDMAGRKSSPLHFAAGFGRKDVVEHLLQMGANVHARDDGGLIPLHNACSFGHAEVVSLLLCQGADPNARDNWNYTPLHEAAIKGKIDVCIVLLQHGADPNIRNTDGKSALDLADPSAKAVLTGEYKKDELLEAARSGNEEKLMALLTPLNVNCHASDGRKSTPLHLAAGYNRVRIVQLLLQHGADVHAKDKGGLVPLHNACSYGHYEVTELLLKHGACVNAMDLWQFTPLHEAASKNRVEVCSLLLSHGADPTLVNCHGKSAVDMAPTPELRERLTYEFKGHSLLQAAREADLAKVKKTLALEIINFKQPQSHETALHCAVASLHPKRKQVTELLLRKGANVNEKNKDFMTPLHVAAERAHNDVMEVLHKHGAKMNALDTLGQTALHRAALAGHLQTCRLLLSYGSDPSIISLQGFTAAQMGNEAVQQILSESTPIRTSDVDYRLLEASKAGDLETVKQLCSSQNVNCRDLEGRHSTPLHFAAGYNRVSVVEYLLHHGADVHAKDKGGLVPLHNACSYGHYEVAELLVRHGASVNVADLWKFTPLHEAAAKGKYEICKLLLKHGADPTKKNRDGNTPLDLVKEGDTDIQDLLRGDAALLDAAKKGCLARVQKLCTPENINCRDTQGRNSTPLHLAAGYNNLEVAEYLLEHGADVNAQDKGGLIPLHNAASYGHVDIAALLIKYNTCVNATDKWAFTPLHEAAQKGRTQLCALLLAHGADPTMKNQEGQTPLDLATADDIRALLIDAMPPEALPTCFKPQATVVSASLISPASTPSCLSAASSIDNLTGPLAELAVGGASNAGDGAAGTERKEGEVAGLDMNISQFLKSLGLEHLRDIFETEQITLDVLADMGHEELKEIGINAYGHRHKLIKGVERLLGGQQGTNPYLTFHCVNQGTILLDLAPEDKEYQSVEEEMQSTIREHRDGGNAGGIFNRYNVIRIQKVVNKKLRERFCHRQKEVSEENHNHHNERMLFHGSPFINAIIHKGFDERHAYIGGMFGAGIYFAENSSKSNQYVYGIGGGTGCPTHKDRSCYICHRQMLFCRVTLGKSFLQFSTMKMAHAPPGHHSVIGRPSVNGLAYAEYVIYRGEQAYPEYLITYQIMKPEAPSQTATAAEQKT
Chain of UniProt Q8NDZ6 (Q8NDZ6 whole entry, looked up): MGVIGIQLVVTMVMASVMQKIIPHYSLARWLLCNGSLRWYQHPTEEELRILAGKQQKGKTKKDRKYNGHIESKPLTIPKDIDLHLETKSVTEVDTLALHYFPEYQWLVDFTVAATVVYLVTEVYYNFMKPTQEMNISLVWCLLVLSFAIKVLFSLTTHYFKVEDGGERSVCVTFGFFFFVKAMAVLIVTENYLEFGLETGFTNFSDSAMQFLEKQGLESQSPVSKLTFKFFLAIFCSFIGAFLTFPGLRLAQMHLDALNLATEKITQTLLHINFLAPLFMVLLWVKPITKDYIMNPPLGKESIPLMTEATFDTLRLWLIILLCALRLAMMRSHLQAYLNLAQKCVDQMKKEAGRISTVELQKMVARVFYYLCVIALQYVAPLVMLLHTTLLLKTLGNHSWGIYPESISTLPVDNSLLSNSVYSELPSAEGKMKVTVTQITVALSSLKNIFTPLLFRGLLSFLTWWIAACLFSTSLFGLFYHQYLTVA
Chain of UniProt Q14CS0 (Q14CS0 whole entry, looked up): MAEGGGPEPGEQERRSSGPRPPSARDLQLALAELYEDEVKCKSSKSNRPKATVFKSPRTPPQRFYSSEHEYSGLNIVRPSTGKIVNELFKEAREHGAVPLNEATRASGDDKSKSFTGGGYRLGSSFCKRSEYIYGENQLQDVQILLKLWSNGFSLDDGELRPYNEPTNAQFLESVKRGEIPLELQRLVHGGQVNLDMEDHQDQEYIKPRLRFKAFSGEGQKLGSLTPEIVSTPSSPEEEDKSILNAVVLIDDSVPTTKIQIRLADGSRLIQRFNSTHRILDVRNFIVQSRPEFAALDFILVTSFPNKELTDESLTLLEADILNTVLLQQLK
Chain of UniProt Q01664 (Q01664 whole entry, looked up): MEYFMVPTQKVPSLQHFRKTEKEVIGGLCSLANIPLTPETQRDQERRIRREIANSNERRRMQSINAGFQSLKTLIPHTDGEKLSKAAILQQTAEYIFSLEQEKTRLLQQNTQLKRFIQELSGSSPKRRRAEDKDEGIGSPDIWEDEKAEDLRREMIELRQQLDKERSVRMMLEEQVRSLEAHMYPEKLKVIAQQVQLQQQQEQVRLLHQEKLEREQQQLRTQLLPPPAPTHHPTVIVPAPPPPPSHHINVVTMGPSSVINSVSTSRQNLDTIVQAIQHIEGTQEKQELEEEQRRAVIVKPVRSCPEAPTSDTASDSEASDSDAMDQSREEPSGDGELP
Chain of UniProt Q9NRX6 (Q9NRX6 whole entry, looked up): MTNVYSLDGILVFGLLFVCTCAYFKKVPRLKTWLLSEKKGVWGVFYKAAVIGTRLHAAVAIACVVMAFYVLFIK
Chain of UniProt Q5U3C3 (Q5U3C3 whole entry, looked up): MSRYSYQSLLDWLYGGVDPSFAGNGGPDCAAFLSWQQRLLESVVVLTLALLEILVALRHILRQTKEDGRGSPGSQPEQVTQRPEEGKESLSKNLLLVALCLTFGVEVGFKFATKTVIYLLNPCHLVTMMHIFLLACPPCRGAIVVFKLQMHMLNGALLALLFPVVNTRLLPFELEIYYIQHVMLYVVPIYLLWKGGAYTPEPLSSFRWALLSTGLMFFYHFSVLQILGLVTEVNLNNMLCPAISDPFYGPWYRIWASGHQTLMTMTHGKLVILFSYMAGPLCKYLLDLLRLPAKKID
Chain of UniProt P62328 (P62328 whole entry, looked up): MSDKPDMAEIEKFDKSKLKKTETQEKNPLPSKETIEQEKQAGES

Compound in one test: CN1CCc2c(c3ccccc3n2Cc2ccc(C(=O)NO)cc2)C1 [Tubastatin A]
The experiment in a line: log2 fold change, soluble protein after heating vs DMSO (PISA); higher = thermal stabilisation; K562 lysate, 10 uM; active = over 0.2 and 3.5 SD of the protein, either way, in both replicates (recomputed). Put shortly:
(§1)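 Soluble protein was defined as the supernatant remaining after 21,000xg for 90 min, following pooling of heated aliquots and adjustment to 0.5% NP-40 at 4°C. Before that, crude K562 extract at 1 mg/mL protein in PBS pH 7.4 with 1 mM MgCl2 was treated with 10 μM compound for 30 min and heated for 3 min across 48°C-58°C. Quantification used TMTpro 16plex LC-MS/MS with channel sums equalised, and values are log-two fold changes in thermal stability relative to solvent controls from duplicates.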
With TMEM132A isoform 2 (UniProt Q24JP5), the log2 fold change is 0.136.

In the case of UBIAD1 (UniProt Q9Y5Z9), the log2 fold change is 0.025.

Turning to TMEM161B (UniProt Q8NDZ6), the log2 fold change is 0.035.

Take TK1 (UniProt K7ERV3): the log2 fold change is 0.118.

As for U2AF1L5 (UniProt P0DN76), the log2 fold change is -0.193.

For TUBB4A (UniProt P04350), the log2 fold change was -0.113.

As to TM2D3 (UniProt Q9BRN9), the log2 fold change was -0.125.

Consider TUBGCP5 (UniProt Q96RT8), for which the log2 fold change was -0.128.

For UBXN10 (UniProt Q96LJ8), the log2 fold change is -0.02.

Take UBXN2B (UniProt Q14CS0): the log2 fold change is -0.001.

For the target UCHL5 (UniProt Q5LJA9), the log2 fold change is -0.153.

In the case of TNFAIP3 (UniProt P21580), the log2 fold change was -0.076.

TUBB6 (UniProt K7ES63): the log2 fold change is -0.021.

Take TRPM4 (UniProt Q8TD43): the log2 fold change was 0.053.

Take TFAP4 (UniProt Q01664): the log2 fold change is 0.135.

In the case of TMEM164 (UniProt Q5U3C3), the log2 fold change was 0.05.

Take TTLL12 (UniProt V9GY16): the log2 fold change is 0.177.

As for TPM3 isoform 3 (UniProt P06753), the log2 fold change is -0.049.

Take TXNIP (UniProt Q9H3M7): the log2 fold change is -0.021.

In the case of TMSB4X (UniProt P62328), the log2 fold change is 0.102.

In the case of TNKS (UniProt O95271), the log2 fold change is -0.087.

For the target TJP1 (UniProt G3V1L9), the log2 fold change was -0.042.

In the case of TPD52L2 isoform 3 (UniProt O43399), the log2 fold change is 0.165.

For TSPAN3 (UniProt O60637), the log2 fold change is -0.081.

For TMEM167B (UniProt Q9NRX6), the log2 fold change was -0.028.

For the target TFPI (UniProt P10646), the log2 fold change was -0.012.

As for TPM1 isoform 4 (UniProt P09493), the log2 fold change was 0.073.

Turning to TBC1D20 isoform 3 (UniProt Q96BZ9), the log2 fold change was -0.131.

On to UBL5 (UniProt Q9BZL1), for which the log2 fold change was 0.023.

TUBAL3 (UniProt A6NHL2): the log2 fold change was 0.109.

Consider TUBB4A (UniProt M0QYM7), for which the log2 fold change is -0.007.

As to TMEM177 (UniProt Q53S58), the log2 fold change was 0.05.

TLE3 isoform 5 (UniProt Q04726): the log2 fold change is -0.06.

Compound in the next test: CNC(=O)C1=CC=CC=C1NC2=NC(=NC=C2Cl)NC3=C(C=C(C=C3)N4CCOCC4)OC
The description is as above. Put shortly: as §1
On to TMEM132A isoform 2 (UniProt Q24JP5), for which the log2 fold change is -0.097.

For the target UBIAD1 (UniProt Q9Y5Z9), the log2 fold change is 0.008.

TMEM161B (UniProt Q8NDZ6): the log2 fold change was -0.022.

Regarding TK1 (UniProt K7ERV3), the log2 fold change is -0.002.

Take U2AF1L5 (UniProt P0DN76): the log2 fold change was -0.044.

With TUBB4A (UniProt P04350), the log2 fold change is -0.029.

Take TM2D3 (UniProt Q9BRN9): the log2 fold change is 0.008.

Consider UBXN10 (UniProt Q96LJ8), for which the log2 fold change is 0.051.

For the target UBXN2B (UniProt Q14CS0), the log2 fold change was -0.046.

Consider UCHL5 (UniProt Q5LJA9), for which the log2 fold change is 0.005.

For TNFAIP3 (UniProt P21580), the log2 fold change was 0.022.

TUBB6 (UniProt K7ES63): the log2 fold change is 0.111.

As for TRPM4 (UniProt Q8TD43), the log2 fold change was -0.163.

TFAP4 (UniProt Q01664): the log2 fold change is 0.133.

In the case of TMEM164 (UniProt Q5U3C3), the log2 fold change was -0.039.

TTLL12 (UniProt V9GY16): the log2 fold change is 0.077.

Regarding TPM3 isoform 3 (UniProt P06753), the log2 fold change is 0.028.

With TXNIP (UniProt Q9H3M7), the log2 fold change was 0.037.

On to TMSB4X (UniProt P62328), for which the log2 fold change was -0.045.

As to TNKS (UniProt O95271), the log2 fold change is 0.04.

With TJP1 (UniProt G3V1L9), the log2 fold change was 0.124.

On to TPD52L2 isoform 3 (UniProt O43399), for which the log2 fold change was 0.144.

Consider TSPAN3 (UniProt O60637), for which the log2 fold change is 0.027.

For TMEM167B (UniProt Q9NRX6), the log2 fold change is 0.06.

Regarding TFPI (UniProt P10646), the log2 fold change was 0.036.

As for TPM1 isoform 4 (UniProt P09493), the log2 fold change was -0.013.

As for TBC1D20 isoform 3 (UniProt Q96BZ9), the log2 fold change is -0.017.

UBL5 (UniProt Q9BZL1): the log2 fold change was -0.048.

In the case of TUBAL3 (UniProt A6NHL2), the log2 fold change is -0.179.

For the target TUBB4A (UniProt M0QYM7), the log2 fold change was -0.109.

For TMEM177 (UniProt Q53S58), the log2 fold change is 0.075.

As for TLE3 isoform 5 (UniProt Q04726), the log2 fold change is 0.004.

Compound in a further test: CNC(=O)c1ccc(Nc2ncc(C(F)(F)F)c(NCc3nccnc3N(C)S(C)(=O)=O)n2)cc1 [defactinib]
The test is described as above. The method in brief:
as §1
On to UBIAD1 (UniProt Q9Y5Z9), for which the log2 fold change is 0.031.

Take TMEM161B (UniProt Q8NDZ6): the log2 fold change is 0.067.

In the case of TK1 (UniProt K7ERV3), the log2 fold change was -0.024.

With TUBGCP5 (UniProt Q96RT8), the log2 fold change was -0.159.

For UBXN10 (UniProt Q96LJ8), the log2 fold change is 0.026.

Consider UBXN2B (UniProt Q14CS0), for which the log2 fold change is 0.07.

Regarding UCHL5 (UniProt Q5LJA9), the log2 fold change is 0.015.

In the case of TUBB6 (UniProt K7ES63), the log2 fold change is -0.018.

For TFAP4 (UniProt Q01664), the log2 fold change was -0.066.

For TMEM164 (UniProt Q5U3C3), the log2 fold change was 0.007.

For the target TTLL12 (UniProt V9GY16), the log2 fold change was -0.095.

Regarding TPM3 isoform 3 (UniProt P06753), the log2 fold change is 0.074.

Consider TXNIP (UniProt Q9H3M7), for which the log2 fold change is 0.042.

As for TNKS (UniProt O95271), the log2 fold change is -0.013.

For TJP1 (UniProt G3V1L9), the log2 fold change was 0.241.

For the target TSPAN3 (UniProt O60637), the log2 fold change is 0.096.

With TMEM167B (UniProt Q9NRX6), the log2 fold change was 0.015.

For the target TFPI (UniProt P10646), the log2 fold change is 0.056.

On to TPM1 isoform 4 (UniProt P09493), for which the log2 fold change is -0.031.

As for TBC1D20 isoform 3 (UniProt Q96BZ9), the log2 fold change was 0.166.

As for UBL5 (UniProt Q9BZL1), the log2 fold change is 0.041.

For TUBAL3 (UniProt A6NHL2), the log2 fold change was -0.093.

As to TUBB4A (UniProt M0QYM7), the log2 fold change is -0.115.

On to TMEM177 (UniProt Q53S58), for which the log2 fold change is -0.009.
